# “And” between values parts separate entries of the source, which are not always exact repeats. Equal values may be shown once. Inconclusive results are not listed. Unmarked numbers belong to inactive results. The source made the active and inactive calls. Calls follow the shape of the dose curve; as a rule, active = well fitted curve in the direction sought with a large enough effect in the repeat runs; inconclusive = weak or mixed curves; inactive = no such curve, though single readings can be large; an effect the other way counts as inactive or inconclusive.
# Test: A CellTox Green Cytotoxicity Assay to monitor cytotoxicity in HEK293 cells - 16 hour (AID 1224888); also: nearly all actives have a fitted effect of over 35% in size; also: potency is read from the fitted curve at half-maximal effect
# Details: CellTox Green fluorescence; series mostly up to 76.8 µM; activity change: at the top concentration
# Method in brief: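 Read-out: fluorescence of a cell-impermeant cyanine dye staining DNA of dead cells, proportional to cytotoxicity. HEK293, 600 cells/well with reagent, compound (23 nL DMSO) added after 5 h; reads at 0, 8, 16, 24, 32, 40 h.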
# % is scaled to controls: 0 for no effect and ±100 for the full control effect.
SMILES,activity change,Potency
O=C1OC(=O)c2ccc3c4c(ccc1c24)C(=O)OC3=O,0.942%,
c1ccc(Sc2ccccc2)cc1,10.4%,
CCCCCCCC(=O)OCC,5.57%,
CCN=c1cc2oc3cc(NCC)c(C)cc3c(-c3ccccc3C(=O)OCC)c-2cc1C,,10.9 µM (active) and 11 µM (active)
COc1cccc(CCc2ccccc2OCC(CN(C)C)OC(=O)CCC(=O)O)c1 (stereo not given),"14.4% [at 35.3 µM, stronger effect = higher value]",
Cc1oc(-c2ccccc2)nc1CCOc1ccc(C[C@H](Nc2ccccc2C(=O)c2ccccc2)C(=O)O)cc1,9.4%,
CC(C)(C)C1=CC(=O)C=C(C(C)(C)C)C1=O,22.6%,
Cc1cc(Nc2ccc(O)cc2)ccc1N,20.6%,
CCC1CCCCC1,1.37%,
CCCCCCCCCCCCCc1ccccc1,"-3% [at 35.3 µM, stronger effect = higher value]",
CC(=O)C=O,9.97%,
CCCCCCCCCCCCCCCC,-2.65%,
O=c1cccc[nH]1,-1.23%,
Cc1ccc(CCn2c3c(c4cc(Cl)ccc42)CN(C)CC3)cn1,"10.6% [at 35.3 µM, stronger effect = higher value]",
COc1ccc(-n2nc(CCC(=O)N(C)O)cc2-c2ccc(Cl)cc2)cc1,"-8.45% [at 35.3 µM, stronger effect = higher value]",
C1CC(COCC2CO2)CCC1COCC1CO1 (stereo not given),-1.55%,
CCO[Si](C)(C)OCC,5.2%,

SMILES,activity change,Potency
COc1ccccc1C=O,19.8%,
CC(C)c1ccccc1N,-4.06%,
O=S(=O)(O)CCCN1CCOCC1,-5.12%,
CCCCCCCCC(C)=O,-12.7%,
CC=O,,57.5 µM (active)
C[Si](C)(C)Cl,-11.4%,
CCN(CC)c1ccc(N)cc1,-13.4%,
O=C[C@H](O)[C@H](O)[C@H](O)CO,0.605%,
c1cc(OCC2CO2)cc(OCC2CO2)c1 (stereo not given),-13%,
Oc1ccc(-c2ccc(O)cc2)cc1,-6.67%,
CCc1cccc(C)c1,-0.368%,
CCC(C)c1cc([N+](=O)[O-])cc([N+](=O)[O-])c1OC(=O)OC(C)C (stereo not given),-0.332%,
O=C1OC(OC(=O)c2cccnc2Nc2cccc(C(F)(F)F)c2)c2ccccc21 (stereo not given),"0.61% [at 35.3 µM, stronger effect = higher value]",
Cc1cn[nH]c1,"-7.49% [at 35.3 µM, stronger effect = higher value]",
C=C(C)C(=O)OCCC[Si](Cl)(Cl)Cl,-0.104%,
CC(=O)Oc1ccc(C2(c3ccc(OC(C)=O)cc3)Oc3ccccc3NC2=O)cc1,"-8.88% [at 35.3 µM, stronger effect = higher value]",

# Test: qHTS RealTime-Glo MT Cell Viability Assay in HepG2 cells - 0 hour (AID 1224889); also: nearly all actives have a fitted effect of over 50% in size
# Details: RealTime-Glo luminescence; series mostly up to 76.8 µM; activity change, negative = cytotoxicity: at the top concentration
# Method in brief: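 Compound treatment began 5 h after plating HepG2 cells (600/well) with NanoLuc luciferase and prosubstrate. Plates stayed at 37 C for 40 h; luminescence was captured at six time points, 0 h through 40 h.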
SMILES,"activity change, negative = cytotoxicity",Potency
O=C1OC(=O)c2ccc3c4c(ccc1c24)C(=O)OC3=O,2%,
CCN(CC)CCSC(=O)C(c1ccccc1)c1ccccc1,1.48% [at 35.3 µM],
C=C1C(C)(C)[C@@]2(Cl)C(Cl)[C@]1(Cl)C(Cl)(Cl)C2(Cl)Cl (stereo not given in full),-9.31%,
c1ccc(Sc2ccccc2)cc1,-2.61%,
CCCCCCCC(=O)OCC,-16.3%,
CCN=c1cc2oc3cc(NCC)c(C)cc3c(-c3ccccc3C(=O)OCC)c-2cc1C,,inactive
COc1cccc(CCc2ccccc2OCC(CN(C)C)OC(=O)CCC(=O)O)c1 (stereo not given),-0.868% [at 35.3 µM],
Cc1oc(-c2ccccc2)nc1CCOc1ccc(C[C@H](Nc2ccccc2C(=O)c2ccccc2)C(=O)O)cc1,-14.5%,
CC(C)(C)C1=CC(=O)C=C(C(C)(C)C)C1=O,5.35%,
CCC1CCCCC1,-9.14%,
CCCCCCCCCCCCCc1ccccc1,-14.3% [at 35.3 µM],
CC(=O)C=O,8.4%,
CCCCCCCCCCCCCCCC,-1.16%,
O=c1cccc[nH]1,5.15%,
C1CC(COCC2CO2)CCC1COCC1CO1 (stereo not given),-5.95%,
CCO[Si](C)(C)OCC,12.7%,

SMILES,"activity change, negative = cytotoxicity",Potency
COc1ccccc1C=O,-18.5%,
CC(C)c1ccccc1N,8.36%,
O=S(=O)(O)CCCN1CCOCC1,-0.349%,
CCCCCCCCC(C)=O,1.01%,
CC=O,12%,
C[Si](C)(C)Cl,2.57%,
CCN(CC)c1ccc(N)cc1,0.955%,
O=C[C@H](O)[C@H](O)[C@H](O)CO,18.5%,
c1cc(OCC2CO2)cc(OCC2CO2)c1 (stereo not given),-8%,
Oc1ccc(-c2ccc(O)cc2)cc1,2.24%,
CCc1cccc(C)c1,-13%,
CCC(C)c1cc([N+](=O)[O-])cc([N+](=O)[O-])c1OC(=O)OC(C)C (stereo not given),-15.2%,
O=C1OC(OC(=O)c2cccnc2Nc2cccc(C(F)(F)F)c2)c2ccccc21 (stereo not given),-0.631% [at 35.3 µM],
Cc1cn[nH]c1,8.62% [at 35.3 µM],
CC(=O)Oc1ccc(C2(c3ccc(OC(C)=O)cc3)Oc3ccccc3NC2=O)cc1,-2.99% [at 35.3 µM],

# Test: A CellTox Green Cytotoxicity Assay to monitor cytotoxicity in HepG2 cells - 8 hour (AID 1224890); also: nearly all actives have a fitted effect of over 45% in size; also: potency is read from the fitted curve at half-maximal effect
# Details: CellTox Green fluorescence; series mostly up to 76.8 µM; cytotoxicity increase: at the top concentration
# Method in brief: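 HepG2, 600 cells/well premixed w/ CellTox Green; 5 h settle, 37 C/5% CO2; pintool cpd add (DMSO); 37 C, 40 h; fluorescence read at 0, 8, 16, 24, 32, 40 h.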
SMILES,cytotoxicity increase,Potency
O=C1OC(=O)c2ccc3c4c(ccc1c24)C(=O)OC3=O,-3.9%,
CCN(CC)CCSC(=O)C(c1ccccc1)c1ccccc1,0.446% [at 35.3 µM],
C=C1C(C)(C)[C@@]2(Cl)C(Cl)[C@]1(Cl)C(Cl)(Cl)C2(Cl)Cl (stereo not given in full),8.95%,
c1ccc(Sc2ccccc2)cc1,3.89%,
CCCCCCCC(=O)OCC,6.29%,
CCN=c1cc2oc3cc(NCC)c(C)cc3c(-c3ccccc3C(=O)OCC)c-2cc1C,,21.8 µM (active) and 6.92 µM (active)
COc1cccc(CCc2ccccc2OCC(CN(C)C)OC(=O)CCC(=O)O)c1 (stereo not given),-1.32% [at 35.3 µM],
Cc1oc(-c2ccccc2)nc1CCOc1ccc(C[C@H](Nc2ccccc2C(=O)c2ccccc2)C(=O)O)cc1,14.6%,
CC(C)(C)C1=CC(=O)C=C(C(C)(C)C)C1=O,-0.971%,
Cc1cc(Nc2ccc(O)cc2)ccc1N,-23.6%,
CCC1CCCCC1,-6.07%,
CCCCCCCCCCCCCc1ccccc1,-18.8% [at 35.3 µM],
CC(=O)C=O,1.89%,
CCCCCCCCCCCCCCCC,-2.77%,
O=c1cccc[nH]1,-5.74%,
Cc1ccc(CCn2c3c(c4cc(Cl)ccc42)CN(C)CC3)cn1,3.82% [at 35.3 µM],
COc1ccc(-n2nc(CCC(=O)N(C)O)cc2-c2ccc(Cl)cc2)cc1,5.68% [at 35.3 µM],
C1CC(COCC2CO2)CCC1COCC1CO1 (stereo not given),-0.152%,

SMILES,cytotoxicity increase,Potency
CCO[Si](C)(C)OCC,-0.436%,
COc1ccccc1C=O,15.1%,
CC(C)c1ccccc1N,1.14%,
O=S(=O)(O)CCCN1CCOCC1,-2.81%,
CCCCCCCCC(C)=O,2.21%,
CC=O,,57.5 µM (active)
C[Si](C)(C)Cl,-7.91%,
CCN(CC)c1ccc(N)cc1,-0.801%,
O=C[C@H](O)[C@H](O)[C@H](O)CO,1.19%,
c1cc(OCC2CO2)cc(OCC2CO2)c1 (stereo not given),-5.63%,
Oc1ccc(-c2ccc(O)cc2)cc1,5.25%,
CCc1cccc(C)c1,-1.44%,
CCC(C)c1cc([N+](=O)[O-])cc([N+](=O)[O-])c1OC(=O)OC(C)C (stereo not given),-8.13%,
O=C1OC(OC(=O)c2cccnc2Nc2cccc(C(F)(F)F)c2)c2ccccc21 (stereo not given),-7.71% [at 35.3 µM],
CCCC(CC)CCCCCCCN (stereo not given),3.47%,
Cc1cn[nH]c1,2.04% [at 35.3 µM],
C=C(C)C(=O)OCCC[Si](Cl)(Cl)Cl,-14%,
CC(=O)Oc1ccc(C2(c3ccc(OC(C)=O)cc3)Oc3ccccc3NC2=O)cc1,1.89% [at 35.3 µM],
